Screening data from PubChem BioAssay.
An excerpt weighted towards active compounds, which were near 3.4% of everything screened.
FBW7 act – human FBW7 E3 ligase activation, primary screen. AlphaScreen FBW7–phospho-cyclin E peptide binding, activator screen. normalized activity (activation), % at 26.1 µM. 0.13% of 650,000 active. AID 1259310; in the data active = normalized activity above about 1.9%;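 note: purified mutant Fbw7 with reduced substrate affinity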
GPR151 activ – activators of human GPR151; 1% of 650,000 active; activation, % at 11.2 µM; AID 1508602; PathHunter beta-arrestin GPR151 cells, luminescence; in the data active = activation above about 4.9%
MITF primary – blocks human microphthalmia-associated transcription factor; O75030; AlphaScreen MITF homodimerization, bead proximity signal; inhibition, % at 2.6 µM; 0.91% of 650,000 active; in the data active = inhibition above about 50%
Target sequence (O75030 whole entry, looked up): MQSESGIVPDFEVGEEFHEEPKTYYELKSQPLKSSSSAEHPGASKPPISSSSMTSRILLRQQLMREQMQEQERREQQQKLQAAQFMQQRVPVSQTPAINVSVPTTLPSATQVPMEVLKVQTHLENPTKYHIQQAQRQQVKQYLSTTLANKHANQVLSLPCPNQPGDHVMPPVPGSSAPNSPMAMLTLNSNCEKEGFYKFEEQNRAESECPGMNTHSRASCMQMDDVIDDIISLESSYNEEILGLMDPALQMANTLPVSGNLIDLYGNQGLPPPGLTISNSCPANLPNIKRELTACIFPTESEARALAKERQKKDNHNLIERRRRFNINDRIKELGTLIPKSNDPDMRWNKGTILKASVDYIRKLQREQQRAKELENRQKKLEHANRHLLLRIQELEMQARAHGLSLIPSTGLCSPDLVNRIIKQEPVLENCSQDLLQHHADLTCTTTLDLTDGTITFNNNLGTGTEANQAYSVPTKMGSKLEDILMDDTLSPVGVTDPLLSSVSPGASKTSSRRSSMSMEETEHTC
TEAD-YAP inh – TEAD-YAP interaction inhibition; HEK-TIYL cells, TEAD-Gal4/YAP UAS-luciferase luminescence; inhibition, % at 9.12 µM; 1.4% of 640,000 active; AID 1259422; in the data active = inhibition above about 32%
Hits are given with their value; n = inactive; ! = not confirmed by another sample.

SMILES | FBW7 act | GPR151 activ | MITF primary | TEAD-YAP inh
O=C(Cc1ccc2c(c1)OCCO2)Nc1ccc2ccccc2c1 | n | n | n | 42
CCOc1ccc(C2c3c(-c4ccccc4O)n[nH]c3C(=O)N2CCOC)cc1 (stereo not drawn) | n | n | n | n
CCOc1ccc(CN2CCN(S(=O)(=O)CC)CC2)cc1 | n | n | n | n
Cc1ccccc1OCC(=O)O/N=C(\N)Cc1ccc(Cl)cc1 | n | n | n | n
Cc1cc(C)cc(-n2c(/C=C/c3ccc(C(C)(C)C)cc3)nc3cc(Cl)ccc3c2=O)c1 | n | n | n | n
COC(=O)c1ccc(/C=C/C(=O)c2ccc3c(c2)OCCO3)cc1 | n | n | n | n
CC1=CC2=NC(=O)/C(=C\c3ccc(OCCOc4cccc(C)c4)cc3)C(=N)N2O1 | 2.2 | n | n | n
Cc1cc(NCc2cccc(C(F)(F)F)c2)nc(Nc2ccc(-n3ccnc3)cc2)n1 | n | n | n | 50
Cc1cc(C)nc(SCC(=O)Nc2ccc(S(=O)(=O)N3CCCCC3)cc2)n1 | n | n | n | n
CCc1n[n+](CC(=O)c2ccc3c(c2)OCCO3)c(N)s1 | n | n | n | 62.6
CC(=O)Nc1ccc(Nc2ccnc(Nc3ccc4ncccc4c3)n2)cc1 | n | n | n | 36.6
CC1(C)CC(=O)C=C(NNC(=O)COc2ccccc2)C1 | 1.9! | n | n | n
CC(=O)Nc1ccc(Nc2nc(Nc3cnccn3)nc3c2ncn3-c2ccsc2)cc1 | 3.7 | n | n | n
COc1ccccc1CN1CCC(N2CCN(C)CC2)CC1 | n | n | n | n
CC(=O)Nc1ccc(Nc2nc(Nc3cnccn3)nc3c2ncn3C(C)C)cc1 | n | n | n | 40.9
Cc1ccc(N2C(=O)C3C4CC(=O)C(c5ccccc54)C3C2=O)cc1 (stereo not drawn) | n | n | n | n
CCOC(=O)CCCSc1nc(N)c2c3c(sc2n1)CCCC3 | n | n | n | 87.8
COc1cc(C(=O)NN=C2CCC(c3ccccc3)CC2)cc(OC)c1OC (stereo not drawn) | n | n | n | 60.6
COCCNC(=O)C(=O)N/N=C/c1ccccc1O | n | n | 53 | n
O=C(CC1CCCCC1)Nc1c2c(nn1-c1ccc([N+](=O)[O-])cc1)CSC2 | n | n | n | n
Cc1ccc(S(=O)(=O)/N=C2/C=C(Sc3ncn[nH]3)C(=O)c3ccccc32)cc1 | n | n | n | 98.1
CCOc1ccccc1N1CCN(C(=O)C2CCN(Cc3ccccc3O)CC2)CC1 | n | n | 62.0 | n
O=C(c1cc(-c2ccncc2)nc2ccccc12)N1CCN(c2ccccn2)CC1 | n | n | n | 58
c1ccc(CN2CCC(Nc3nc(Nc4ccc(N5CCOCC5)cc4)c4ncn(-c5ccsc5)c4n3)CC2)cc1 | n | n | n | 49
O=C1OC(c2ccc(Cl)cc2Cl)=N/C1=C\c1ccccc1[N+](=O)[O-] | n | n | n | n
SMILES | FBW7 act | GPR151 activ | MITF primary | TEAD-YAP inh
CSc1ccccc1N=Cc1cc([N+](=O)[O-])ccc1O | n | n | n | n
c1ccc(CN2CCC(Nc3nc(NC4CC4)c4ncn(-c5ccsc5)c4n3)CC2)cc1 | n | n | n | 36
Cc1ccc(Nc2nc(-c3ccc(C)cc3)nc3ccccc23)cc1 | n | n | n | n
O=[N+]([O-])c1ccc(C(Nc2ccccn2)c2ccc3cccnc3c2O)cc1 (stereo not drawn) | n | n | n | 72
CCN1C2=NC(=O)/C(=C\c3ccc([N+](=O)[O-])s3)N2c2ccccc21 | n | n | n | n
O=C(Nc1ccccc1-n1ccnc1)c1ncoc1-c1ccccc1C(F)(F)F | n | n | n | n
CC(C)N(CCNc1nc(Nc2ccc(-n3ccnc3)cc2)nc2c1ncn2-c1ccsc1)C(C)C | n | n | n | 51
CCC(=O)Nc1cc(C)nn1-c1nc2c(c(=O)[nH]1)CCC2 | n | n | n | n
Cc1ccc(C(=O)Nc2ncc(C)s2)c(C)c1 | n | n | n | 80.2
O=c1[nH]c2c([N+](=O)[O-])cccc2c2ccccc12 | n | n | n | n
COc1cccc(C(=O)N(CC(=O)Nc2sc(C)c(C)c2C(N)=O)C2CCCC2)c1 | n | n | n | 41
Cc1ccc(-c2nc3cc(N)ccc3o2)cc1Cl | n | n | n | n
COc1ccc(OC)c(C2NC(=O)NC(C)=C2C(=O)Nc2ccc(C)c(Cl)c2)c1 (stereo not drawn) | n | n | n | n
COc1ccc(/C=C/C(=O)Nc2cc([N+](=O)[O-])ccc2F)cc1OC | n | n | n | n
COC(=O)Nc1nc2ccc(C(=O)c3ccccc3)cc2[nH]1 | n | n | n | 33
COC(=O)c1c(C)oc2ccc(NS(=O)(=O)c3ccc(OC)cc3)cc12 | n | n | n | 72
O=C(Nc1c2c(nn1-c1cccc(Cl)c1)CS(=O)C2)c1ccccc1Br (stereo not drawn) | n | n | n | n
Oc1c(C=Nc2ccc(Cl)cc2)sc2ccccc12 | n | n | n | n
O=C(Nc1cccc(O)c1)c1ccccc1 | n | n | n | 48
